Screens as filed in PubChem.
This is a sample that favours compounds with a hit; in the whole collection about 19% have one here.
DT40 TDP1 no CPT: qHTS for Inhibitors of human tyrosyl-DNA phosphodiesterase 1 (TDP1): qHTS in cells in absence of CPT | DT40 Tdp1-/- hTDP1 cells, no CPT, ATP luminescence, 48 h | Potency, µM (titrated, usually from 46.2 µM), without a hit: at the top dose activity change, negative = growth inhibition, usual class: inhibitors | 15% of 420,000 active; further: potency means the concentration at half of the fitted maximal effect; on the % scale 0 is the no-effect control and ±100 the full control effect; nearly all actives have a fitted effect of over 55% in size
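DT40 Tdp1-/-;hTDP1 cells, no CPT (DMSO vehicle only), 400 cells/well; compounds pin-transferred; ≥48 hr, 37 °C; CellTiter-Glo 30 min RT dark, luminescence read.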
MCF10A rerep: DNA re-replication induction in MCF 10a cells | MCF 10A DNA re-replication, Hoechst nuclear intensity, 48 h | Potency, µM (titrated, usually from 46.1 µM), inactives show at the top dose activity, positive = re-replication, actives largely listed as activators | 2.9% of 350,000 active | AID 624296; further: potency means the concentration at half of the fitted maximal effect; % of control where 0% means no effect; nearly all actives have a fitted effect of over 50% in size
SW480 rerep: inducers of DNA re-replication in SW480 colon cancer cells; SW480 DNA re-replication, Hoechst DNA content imaging, 48 h; Potency, µM (series often up to 46.1 µM), without a hit: top-dose re-replication activation, most hits filed as activators; 1.8% of 340,000 active; further: potency means the concentration at half of the fitted maximal effect; % of control where 0% means no effect; nearly all actives have a fitted effect of over 55% in size
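Quantitative HTS format with DMSO vehicle controls; 48 hr drug incubation at 37 C, then 40 min Hoechst staining and scanning imager measurement at 405 nm excitation.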
TDP1 cell CPT: growth inhibition of DT40 Tdp1-/-;hTDP1 cells with camptothecin (screen for TDP1 inhibitors) | chicken DT40 Tdp1-/-;hTDP1 cells + 20 nM CPT, ATP luminescence, 48 h | Potency, µM (highest dose often 46.2 µM), inactives show at the highest dose activity change, negative = growth inhibition, hits mostly inhibitors | 12% of 420,000 active | AID 686979; further: potency means the concentration at half of the fitted maximal effect; on the % scale 0 is the no-effect control and ±100 the full control effect; nearly all actives have a fitted effect of over 55% in size
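Chicken DT40 Tdp1-/- cells complemented with human TDP1, 400 cells/well, exposed to compounds plus 20 nM camptothecin for at least 48 h at 37 C; viability read as ATP content by CellTiter-Glo luminescence.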
Chronic BCR inh: inhibitors of chronic active B-cell receptor signaling | ABC-DLBCL IkBa-CBG/CBR reporter, luminescence ratio, 4 h | Potency, µM (series often up to 46.1 µM), for inactives: top-dose activity change, negative = inhibition, actives largely listed as inhibitors | 0.05% of 340,000 active | AID 493014; active means well fitted inhibition curve with a large enough effect in the signal ratio, with a control signal flat, not every such curve was filed as active; inconclusive means small, poorly fitted or top-dose-only effect, or effect the other way, or a change in a side signal; the % refers to the signal ratio;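 further: potency means the concentration at half of the fitted maximal effect; plate controls were basal doxycycline-induced cells for no effect and cells given 10 µM MG132 for full effect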
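Concentration-response series (up to 46 uM) were applied to TMD8 dual-reporter cells for 4 h at 37C with doxycycline. Green/red ratio, after filter-overlap correction, defined %Activity; red signal alone was normalised to basal cells and zero luminescence.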
IL-1B inflam inh: inflammasome signaling inhibition, IL-1 beta readout; THP-1 LPS/ATP IL-1B secretion, AlphaLISA, 16 h; stronger effect = lower value; AID 743279; 4.7% of 360,000 active; activity change, % at 57.5 µM; in the data active means activity change below about -50%; inconclusive means mostly about -30% to -49%; further: on the % scale 0 is the no-effect control and ±100 the full control effect
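Secreted IL-1B measured by AlphaLISA bead assay after 16 h compound exposure of THP-1 cells; compounds (final up to 57.5 uM) added 1 h before LPS (250 ng/mL) and ATP (1.25 mM) stimulation; lower signal means less secretion.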
Starred values were filed as active, the others as inactive; ? = inconclusive; nt = no result given; [ ] = remark or other dose. Unless noted, the call rests on the fitted dose curve; in most records, active means well fitted curve in the direction sought with a large enough effect; inconclusive means small, poorly fitted or top-dose-only effect, or another doubt; inactive means no such curve, though single readings can be large; an effect the other way counts as inactive or inconclusive.

SMILES	DT40 TDP1 no CPT	MCF10A rerep	SW480 rerep	TDP1 cell CPT	Chronic BCR inh	IL-1B inflam inh
N#Cc1cccnc1N1CCC(C(N)=O)CC1	-7%	0%	-8%	-1%	9%	21
C[C@H](O)[C@@H]1C(=O)N2CCc3c([nH]c4ccccc34)[C@@H]2C[C@@H]1N(C)Cc1ccc2c(c1)OCO2	16µM*	nt	nt	?	nt	-11
Cc1ccc2cccc(Oc3ncnc4sc(C)c(C)c34)c2n1	?	11%	?	-22%	-1%	33
COc1ccc(C(c2nnnn2C2CCCC2)N2CCC(C)CC2)cc1 (configuration not stated)	23µM*	3%	7%	?	7%	-17
COc1ccc(CNC(=O)Cn2c(-c3ccccc3)cc(C(C)=O)c2C)cc1OC	?	nt	nt	10µM*	nt	nt
Cc1c(C(=O)NCCSCc2cccc(C(F)(F)F)c2)cnn1-c1ccc(Cl)cc1	?	?	-150%	?	?	-57*
CCc1cc2c(c(CC)n1)CCC(=O)N2Cc1ccc(-c2ccccc2-c2nn[nH]n2)cc1	-3%	nt	nt	10%	nt	nt
Cc1cccc(C)c1C(O)c1ncc(-c2ccccc2Cl)[nH]1 (configuration not stated)	-10%	nt	nt	-25%	nt	-9
O=C(C1CC1)N1CCc2cc(S(=O)(=O)N3CCN(c4ccccc4)CC3)ccc21	-28%	?	4%	-17%	0%	-9
Cc1ccc(NC(=O)Cn2cc(C=O)c3ccccc32)cc1	-24%	29%	15µM*	?	-9%	65
Nc1ccc(S(=O)(=O)NC2(C(F)(F)F)NC(=O)N(c3cccc(Cl)c3)C2=O)cc1 (configuration not stated)	6%	nt	nt	13%	nt	nt
COc1ccc(CNC(=O)C(c2ccc(C)o2)N(Cc2cccs2)C(=O)Cc2cccs2)cc1 (configuration not stated)	?	?	21%	29µM*	?	?
CCOc1ccc(-c2nc(C#N)c(N3CCCCCC3)o2)cc1	?	1%	-11%	21µM*	6%	-61*
O=C1c2ccccc2C(=O)N1OS(=O)(=O)c1ccccc1	nt	nt	nt	nt	1%	nt
Cc1ccc(-c2nn(C)c(=O)c3ccccc23)cc1S(=O)(=O)N1CCOCC1	?	-6%	-3%	11µM*	0%	19
CN(C(=O)COC(=O)c1ccc([N+](=O)[O-])cc1N)c1ccccc1	-5%	-3%	-1%	6%	?	12
O=C1c2cccc3cccc(c23)C(=O)N1Cc1ccccn1	-20%	nt	nt	-5%	nt	-8
CCOC(=O)c1ccc2nc(NC(=O)c3cccs3)sc2c1	?	?	7%	-29%	?	-21
CCC(NC(=O)c1cc(COc2ccc(C)nc2)on1)c1ccc(C)cc1 (configuration not stated)	?	-8%	-3%	16µM*	0%	-11
Cc1ccccc1C(=O)N=c1sccn1C	3.3µM*	11%	15%	-1%	0%	0
O=C(c1ccco1)N1N=C(c2ccc(Cl)cc2)CC1c1ccco1 (configuration not stated)	9.2µM*	-15%	-1%	18µM*	-1%	?
CCC1C(=O)Nc2nc(-c3ccccc3)c(-c3ccccc3)n2N=C1C (configuration not stated)	23µM*	10%	-2%	21µM*	-21%	-11
CC(=O)N1CCCc2cc(S(=O)(=O)N3CCN(c4ccc(F)cc4)CC3)ccc21	16µM*	nt	nt	23µM*	nt	nt
Cc1cccc2c1NC(=O)C2=Nc1ccc(Cl)cc1	-13%	-12%	22%	-24%	-1%	-4
Cc1ccc(S(=O)(=O)Oc2ccc(C3C4=C(CCCC4=O)OC4=C3C(=O)CCC4)cc2)cc1	16µM*	-1%	-5%	23µM*	0%	31
SMILES	DT40 TDP1 no CPT	MCF10A rerep	SW480 rerep	TDP1 cell CPT	Chronic BCR inh	IL-1B inflam inh
CCCn1ccc2c(OCC(=O)Nc3ccc(OC)c(OC)c3)cccc2c1=O	7.3µM*	nt	nt	13µM*	9%	nt
CCN(C(=O)CCS(=O)(=O)c1ccc2c(c1)CCN2C(C)=O)c1cccc(C(F)(F)F)c1	?	nt	nt	-26%	nt	nt
COc1ccc(CN(C)C(=O)c2cccc(Oc3ccccc3)c2)c(OC)c1OC	?	?	0%	?	7%	?
CCCCCCCCN1C(=O)[C@H](CC(=O)N2CCN(C(=O)C3CC3)CC2)C[C@@]2(C(=O)OC)CCCCC=C12	16µM*	nt	nt	?	nt	-51*
NC(N)=NS(=O)(=O)c1ccc(NC(=S)NC(=O)Cc2ccc(Cl)cc2)cc1	0%	-2%	-4%	5%	-3%	30
O=C(CCCn1c(=O)[nH]c2cc(Cl)ccc2c1=O)NCCCN1CCN(c2ccc(F)cc2)CC1	21µM*	?	4%	16µM*	?	?
CCc1ccn2cc(-c3cc(-c4ccccc4)no3)nc2c1	18µM*	3%	?	?	?	-20
C[C@H]1CN([C@@H](C)CO)C(=O)CCCn2cc(nn2)CO[C@@H]1CN(C)C(=O)Nc1ccc2c(c1)OCO2	-21%	nt	nt	-16%	nt	-13
C=CCn1c(SCC(=O)N2CCN(c3ccccc3)CC2)nc2c([nH]c3ccccc32)c1=O	12µM*	0%	?	16µM*	10%	4
CC(C)N(c1ccccc1)c1ccc(NC(=O)C2CCCO2)cc1 (configuration not stated)	16µM*	3%	-3%	?	0%	-9
CN(C1CCCCC1)S(=O)(=O)c1ccc(NC(=O)CCC(=O)O)cc1	0%	3%	0%	4%	-1%	29
Cc1ccc(C(=O)NCCc2ccc(Cl)cc2)cc1-n1c(C)nc2cccnc21	23µM*	nt	nt	?	nt	nt
O=C(CSc1nc2ccccc2n1Cc1ccccc1)NCc1ccccc1	23µM*	nt	nt	-24%	nt	nt
Cn1c(=O)[nH]c(=O)c2c1nc(N1CCCCCC1)n2CCCSc1nc2ccccc2o1	29µM*	-1%	-4%	?	-12%	-16
Cc1onc(-c2c(F)cccc2Cl)c1C(=O)NC1=NCCS1	?	2%	0%	-23%	2%	-2
N#Cc1c2c(c(-n3cnc4ccccc43)n3c1nc1ccccc13)CCC2	?	3%	-6%	?	?	3
